# Sm TGR block: inhibitors of Schistosoma mansoni thioredoxin glutathione reductase; Potency, µM (series often up to 114 µM), inactives show at the top dose activity change, negative = inhibition, usual class: inhibitors; actives 3% (n = 360,000); purified TGR, DTNB reduction, TNB absorbance 405 nm; Q962Y6; also: nearly all actives have a fitted effect of over 60% in size
#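 TGR 20 nM + NADPH 100 uM (dispensed conc.), cpd preinc 15 min RT; start with NADPH (500 uM addition) then DTNB (15 mM addition). Kinetic TNB absorbance, 405 nm filter. Four-parameter Hill fit across titration.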
# RE007 growth inh: less growth of the S. pombe RE007 Vpr strain; Potency, µM (doses to about 92.2 µM), inactives show at the top dose activity change, negative = less growth, usual class: inhibitors; actives 0.21% (n = 360,000); S. pombe RE007 Vpr strain, BacTiter-Glo ATP luminescence, 24 h; AID 651644; active = well fitted falling curve with a large enough effect; inconclusive = small, poorly fitted or top-dose-only effect; inactive = no such curve, though single readings can be large or run the other way; also: nearly all actives have a fitted effect of over 50% in size
#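 Fission yeast RE007 carrying one integrated HIV-1 vpr copy, seeded at OD 0.01 in PMG+AL medium with 23 nL pinned compound. Grown 24 h at 30 degrees; viability read by BacTiter-Glo luminescence after 5 min.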
# AmpC inh no detg: blocks E. coli AmpC beta-lactamase in detergent-free assay; AmpC nitrocefin hydrolysis, absorbance 480 nm, 0.0001% Triton; Potency, µM (highest dose often 57.1 µM), for the others: at the top dose activity change, negative = inhibition, most hits filed as inhibitors; actives 0.52% (n = 330,000); AID 485341;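 also: plate controls were no compound for no effect and no enzyme for full effect; nearly all actives have a fitted effect of over 20% in size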
# Target sequence (P00811 whole entry, looked up): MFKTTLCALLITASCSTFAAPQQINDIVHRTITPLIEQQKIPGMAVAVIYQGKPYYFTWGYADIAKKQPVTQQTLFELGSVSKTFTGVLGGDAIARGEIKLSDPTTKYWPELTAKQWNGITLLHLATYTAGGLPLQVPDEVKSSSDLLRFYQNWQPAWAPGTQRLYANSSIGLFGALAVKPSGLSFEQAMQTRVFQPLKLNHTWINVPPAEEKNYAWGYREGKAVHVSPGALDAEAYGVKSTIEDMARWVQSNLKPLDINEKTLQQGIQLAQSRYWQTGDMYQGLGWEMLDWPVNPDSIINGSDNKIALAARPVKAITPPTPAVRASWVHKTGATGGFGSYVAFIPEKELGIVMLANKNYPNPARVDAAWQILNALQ
#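 20 mM phosphate pH 7.0 + 0.01% (detergent screen) or 0.0001% Triton X-100; 5.3 nM AmpC reagent; cpd preinc 15 min RT; nitrocefin (800 uM stock) to start; A480 q20 s × 4 min; Activity was normalised to no-enzyme and no-compound control wells.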
# AmpC detergent: blocks E. coli AmpC beta-lactamase in detergent assay. P00811. AmpC hydrolysis of nitrocefin, absorbance 480 nm, 0.01% Triton. Potency, µM (top dose mostly 114 µM), for the others: at the highest dose activity change, negative = inhibition, most hits filed as inhibitors. actives 0.041% (n = 370,000);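 also: 0% = no-compound wells and -100% = no-enzyme wells; nearly all actives have a fitted effect of over 25% in size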
#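 20 mM phosphate pH 7.0 + 0.01% (detergent screen) or 0.0001% Triton X-100; 5.3 nM AmpC reagent; cpd preinc 15 min RT; nitrocefin (800 uM stock) to start; A480 q20 s × 4 min; Activity was normalised to no-enzyme and no-compound control wells.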
# AMA1 RON2 block: AMA1-RON2 (P. falciparum) interaction inhibition. Potency, µM (doses to about 58.2 µM), for the others: top-dose activity change, negative = inhibition, usual class: inhibitors. AID 720542. actives 0.2% (n = 360,000). AlphaScreen AMA1-biotinylated RON2 peptide binding;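 also: 0% = vehicle wells and -100% = peptide control; nearly all actives have a fitted effect of over 45% in size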
#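 AMA1 (3D7) with his tag at 25 nM final met compounds first, then biotinylated RON2 peptide at 25 nM; detection used donor plus acceptor beads, 10 µg/mL apiece, read by AlphaScreen after 30 min at room temperature.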
# * = called active by the depositor; ? = inconclusive; / = no result given. A selection: hits, their analogues and other compounds. The true share with any hit is near 3.2%. Unless noted, calls follow the shape of the dose curve; as a rule, active = well fitted curve in the direction sought with a large enough effect; inconclusive = small, poorly fitted or top-dose-only effect, or another doubt; inactive = no such curve, though single readings can be large; an effect the other way counts as inactive or inconclusive. Unless noted, % is scaled to controls: 0 for no effect and ±100 for the full control effect; potency is read from the fitted curve at half-maximal effect.
SMILES,Sm TGR block,RE007 growth inh,AmpC inh no detg,AmpC detergent,AMA1 RON2 block
COc1cccc(S(=O)(=O)NCc2ccc(C(=O)NCc3ccco3)cc2)c1,28µM*,13%,-27%,?,0%
CCc1cc2ccc(OC)cc2nc1SCC(=O)NNC(=O)c1ccco1,8.9µM*,-7%,-18%,2%,27%
CCC(c1nnc(SCc2nc3ccccc3s2)n1Cc1ccccc1)N(C)C (centres undefined),0%,6%,67%,-6%,-6%
CCCCN(CCCC)CCn1cnc2c([nH]c3ccc(OC)cc32)c1=O,7%,-3%,20µM*,?,-2%
Cc1ccc(NC(=O)Cn2cc(S(=O)(=O)c3ccc(C)cc3)c(=O)c3cc4c(cc32)OCO4)cc1,-6%,/,/,2%,/
C=CCOc1ccccc1CNc1ccc2c(c1)OCCO2,?,-4%,-6%,-5%,-25%
CCN(CC)CCN=Cc1c(O)n(CCc2ccccc2)c(=O)[nH]c1=O,25µM*,-2%,-23%,0%,43%
CCOC(=O)/C=C/C(=O)OCC(=O)N1CCN(C(=O)c2ccco2)CC1,32µM*,-5%,-11%,-5%,0%
COc1ccc(C(=O)/C=C/C(=O)N(CC(=O)NC2CCCCC2)Cc2ccccc2)c(O)c1,1.4µM*,2%,18%,-2%,14%
CCCNC(=O)C1CCC(Cn2c(=O)c3sccc3n(CC(=O)Nc3ccccc3C)c2=O)CC1 (centres undefined),0%,/,/,5%,/
Cc1ccc(N(CC(=O)NCCSCc2ccco2)S(C)(=O)=O)cc1,45µM*,-3%,15%,-1%,-8%
CCc1ccccc1N1CC(c2nc3ccccc3n2CCCOc2ccc(Cl)cc2)CC1=O (centres undefined),0%,/,/,-6%,/
CCOc1ccc(C(C)=O)cc1COc1cccnc1[N+](=O)[O-],35µM*,-17%,-15%,-7%,5%
O=C(NCCc1csc(-c2cccc(F)c2)n1)c1ccccc1C(F)(F)F,0%,/,/,3%,/
CCC(Oc1ccccc1F)C(=O)N1CCC(c2nc3ccccc3s2)CC1 (centres undefined),-1%,/,/,19%,/
Cc1ccc(NC(=O)c2ccc(NC(=O)N3CCSc4ncccc43)cc2)cc1Cl,-12%,/,/,-6%,/
CC(=O)c1sc(NC(=O)c2ccc(Cn3cc(Br)cn3)o2)nc1C,50µM*,-9%,-29%,?,-13%
NC(=O)C1CCN(CCS(=O)(=O)c2ccc(Cl)cc2)CC1,45µM*,-6%,86%,-8%,1%
COc1ccc2c(=O)c3c(=O)n(Cc4ccco4)c(-c4ccccc4)nc3oc2c1,32µM*,10%,-16%,-3%,-8%
CCOc1ccc(C(=O)Cc2ccccc2)cc1,/,-18%,/,/,27%
CCOc1ccc2[nH]c(=O)c(CN(Cc3ccco3)Cc3nnnn3Cc3ccccc3)cc2c1,22µM*,11%,-7%,8%,48%
Nc1nonc1C(=O)NCCNCc1ccc(Cl)c(Cl)c1,9%,/,/,2%,/
Cc1cccc(C)c1N1C(=O)CC(N(O)c2ccccc2)C1=O (centres undefined),14µM*,4%,-12%,6%,-12%
Cn1c(=O)c2c(nc(NCCc3ccccc3)n2Cc2cccc(Br)c2)n(C)c1=O,-7%,/,/,1%,/
COCCCNc1oc(COc2ccc(Cl)cc2Cl)nc1C#N,20µM*,11%,91%,-9%,-6%
O=C(NNC1CC(=O)N(c2ccccc2)C1=O)c1ccc(COc2ccccc2Cl)o1 (centres undefined),-16%,-4%,-4%,?,22%
COc1ccc(-c2ccc(CCC(=O)O)n2NC(N)=O)cc1,45µM*,3%,0%,-7%,-3%
Cc1ccc(CNC(=O)Cc2ccc(NC(=O)N3CCSc4ncccc43)cc2)cc1,-1%,/,/,25%,/
COC(=O)c1ccc(C2C(C(=O)c3cc4ccccc4o3)=C(O)C(=O)N2CCN2CCOCC2)cc1 (centres undefined),?,-6%,-11%,-1%,-3%
Cc1ccc(OCC(=O)NCC2(N3CCN(C)CC3)CCCCC2)cc1C,2%,/,/,15%,/

# Assay outcomes: PubChem, National Center for Advancing Translational Sciences (NCATS)
